Compound activity: PubChem, National Center for Advancing Translational Sciences (NCATS)
Sampled rows, rich in hits. Any-hit rate of the full collection: about 8%.
VP16 counter = counter-screen for ROR gamma inhibitors: Gal4-VP16 reporter; Drosophila S2 Gal4-VP16 UAS-luciferase, luminescence, 20 h; Potency, µM (top dose mostly 53.6 µM), inactives show top-dose activity, negative = inhibition, usual class: inhibitors; 3.5% of 310,000 active; AID 2546;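 note: Gal4-VP16 expression switched on by copper sulfate through the metallothionein promoter; potency is the fitted concentration of half-maximal effect; nearly all actives have a fitted effect of over 50% in size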
TSHR antag = blocks TSH signaling through the human TSH receptor; TSHR-expressing cells, TSH-stimulated cAMP HTRF, 2 h; active compounds read low; 0.2% of 330,000 active; P16473; activity change, negative = inhibition, % at 11.5 µM;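 active = activity change below a set negative limit, meaning inhibition stronger than a set level, cut at about -70% in these data; inconclusive = activity change between two set negative limits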
Target sequence (P16473 whole entry, looked up): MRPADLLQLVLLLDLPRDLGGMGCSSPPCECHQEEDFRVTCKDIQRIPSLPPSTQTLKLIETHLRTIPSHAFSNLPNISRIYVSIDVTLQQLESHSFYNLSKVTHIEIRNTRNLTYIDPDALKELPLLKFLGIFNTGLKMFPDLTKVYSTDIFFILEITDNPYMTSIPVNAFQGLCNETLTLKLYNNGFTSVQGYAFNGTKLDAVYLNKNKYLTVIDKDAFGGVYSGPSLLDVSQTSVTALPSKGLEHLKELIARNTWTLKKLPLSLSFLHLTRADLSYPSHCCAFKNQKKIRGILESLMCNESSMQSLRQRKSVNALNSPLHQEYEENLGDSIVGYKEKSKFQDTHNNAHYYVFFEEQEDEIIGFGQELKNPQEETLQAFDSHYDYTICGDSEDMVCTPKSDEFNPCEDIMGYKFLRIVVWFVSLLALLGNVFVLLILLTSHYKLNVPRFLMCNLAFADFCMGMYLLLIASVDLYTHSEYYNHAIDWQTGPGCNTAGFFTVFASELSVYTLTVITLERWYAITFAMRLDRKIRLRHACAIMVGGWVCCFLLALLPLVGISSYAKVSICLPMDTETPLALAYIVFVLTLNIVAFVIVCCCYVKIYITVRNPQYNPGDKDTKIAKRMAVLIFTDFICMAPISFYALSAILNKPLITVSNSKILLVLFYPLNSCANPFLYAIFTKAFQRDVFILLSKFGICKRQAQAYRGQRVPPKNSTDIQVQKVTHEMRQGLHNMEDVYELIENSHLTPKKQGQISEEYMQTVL
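TSHR-expressing cells, 200/well, pre-treated with compound, then stimulated with EC80 TSH (4nM final) for 2 hours at 37 deg C. cAMP measured by competitive HTRF: anti-cAMP cryptate antibody in lysis buffer plus cAMP-d2, read after 30 minutes at room temperature.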
ELG1 repair inh = ELG1-dependent DNA repair inhibition; HEK293T ELG1-luciferase reporter, luminescence, 16 h; DNA damage induced by 5-fluorouridine; Potency, µM (doses to about 46.1 µM), without a hit: at the highest dose activity change, negative = inhibition, actives largely listed as inhibitors; 2.3% of 330,000 active; AID 504467; note: potency is the fitted concentration of half-maximal effect; nearly all actives have a fitted effect of over 55% in size
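HEK293T cells expressing luciferase-tagged ELG1 (2,000/well) received 5-Fluorouridine plus compound or DMSO for 16 hr at 37 °C. Luciferase was read by ONE-Glo luminescence after 30 min at room temperature.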
RORgamma inh = ROR gamma (mouse) transcription inhibition; Drosophila S2 Gal4-RORgamma UAS-luciferase reporter, 20 h; Potency, µM (series often up to 53.6 µM), inactives show at the highest dose activity change, negative = inhibition, most hits filed as inhibitors; 5.4% of 310,000 active; AID 2551; note: potency is the fitted concentration of half-maximal effect; nearly all actives have a fitted effect of over 60% in size
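Schneider cells (Drosophila), stable Gal4 DBD–ROR gamma + UAS-luc; 1 hr cmpd preincubation; Cu2+ induction 700 uM final; 20 hr ambient; luminescence.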
FBPA coupling cs = counter-screen for Giardia aldolase inhibitors: coupling enzyme system; coupling enzyme system counterscreen, AmpLite Red fluorescence; AID 2472; activity change, negative = inhibition, % at 58.2 µM, hits read low; 0.67% of 290,000 active; in the data active = activity change below about -30%
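Counterscreen of the coupled detection system alone, without aldolase: glyceraldehyde-3-phosphate coupling enzymes plus AmpLite Red readout. Compounds at 57.5 uM final, 10 min RT preincubation, 20 min RT reaction, fluorescence 525/598 nm.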
* hit, by the source's call; ? = inconclusive; . = no result given; [ ] = remark or other dose. Unless noted, calls come from the whole dose curve; as a rule, active = well fitted curve in the direction sought with a large enough effect; inconclusive = small, poorly fitted or top-dose-only effect, or another doubt; inactive = no such curve, though single readings can be large; an effect the other way counts as inactive or inconclusive. % is set by controls: 0 for no effect and ±100 for the full control effect.

SMILES	VP16 counter	TSHR antag	ELG1 repair inh	RORgamma inh	FBPA coupling cs
CC(C)Oc1cccc(C(=O)NC(=S)Nc2ccccc2)c1	5µM*	-21	?	?	-3
Cc1cc(NC(=O)C2CCCCC2)n(-c2nc3ccccc3[nH]2)n1	1.4µM*	0	?	1.6µM*	1
CCc1nnc(NC(=O)c2ccc(OC)cc2)s1	-22%[10 µM]	-9	?	7.9µM*	-2
O=c1c2ccccc2nc(/C=C/c2ccccc2)n1CCc1ccccc1	-3%	5	21µM*	3%	0
COc1cccc(OCCCn2cc(/C=C3/C(=N)N4C=C(C)SC4=NC3=O)c3ccccc32)c1	1.4µM*	0	1%	2.2µM*	0
Cc1c(CC(=O)N2CCC(C(N)=O)CC2)c(=O)oc2cc3c(cc12)CCC1(CCCCC1)O3	0%	-12	-27%	38%	0
C#CCOCCOCCOCCNc1nc(N2CCN(C(=O)[C@H](CCCN=C(N)N)n3cc(C(N)[C@H](C)CC)nn3)CC2)nc(N2CCN(C(=O)[C@H](CC(N)=O)n3cc(C(N)[C@@H](C)CC)nn3)CC2)n1 (stereo partly drawn)	.	-20	9%	.	.
C[C@H](CO)N1C[C@H](C)[C@@H](CN(C)Cc2ccccc2)Oc2c(NC(=O)C3CC3)cccc2C1=O	.	-12	-9%	.	.
CCN(C(=O)CSc1nc(C)nc2sc(C)c(C)c12)C1CCS(=O)(=O)C1 (stereo not drawn)	.	-7	-7%	.	.
COc1ccc(-c2cn3cc(Cl)ccc3n2)cc1OC	-3%	0	?	19%	-32*
Cc1ccccc1OCC(=O)N/N=C/c1cccc(Oc2ccc([N+](=O)[O-])cc2[N+](=O)[O-])c1	0%	-23	?	?	-49*
CCCCN(C(=O)c1ccc(-c2ccc(Cl)cc2)o1)c1c(N)n(CCC)c(=O)[nH]c1=O	.	5	10%	.	.
CNC(=S)NNC(=O)CSCc1c(Cl)cccc1Cl	20µM*	0	7%	11µM*	4
Cc1cc(C2C(C#N)=C(N)Oc3n[nH]c(C)c32)c(C)s1 (stereo not drawn)	11µM*	-6	9%	10µM*	.
Cc1cccc(-c2ocnc2C(=O)Nc2ccccc2NC(=O)c2ccccn2)c1	8.9µM*	-3	-5%	0.56µM*	-1
CC(NC(=O)c1cccc(S(=O)(=O)N2CCc3ccccc32)c1)c1ccco1 (stereo not drawn)	.	-10	0%	.	.
CC(NC(=S)NCCN1CCOCC1)C12CC3CC(CC(C3)C1)C2 (stereo not drawn)	-14%[10 µM]	6	7%	5µM*	0
CS(=O)(=O)N1CCC[C@@]2(CCN(Cc3ccccc3)C2)C1	-2%	.	.	-20%	3
CCOc1ccc(CCN2CN(CC)CNC2=S)cc1OCC	?	12	16%	13µM*	5
COc1ccc(OC)c(CN2CCN(C(=O)c3cc(S(=O)(=O)Nc4ccccc4OC)ccc3C)CC2)c1	1%	1	23µM*	10%	.
COc1cc(NC(=O)c2cccc3c2C(=O)N(C2CCCCC2)C3)cc(OC)c1OC	4%	51	4.6µM*	10%	.
Cc1ccccc1-n1c(-c2cccnc2)n[nH]c1=S	15%	.	.	?	0
CCNC(=S)NNC(=O)c1cc(-c2ccc(OC)cc2)nc2ccccc12	3.5µM*	2	?	1.4µM*	-1
COc1ccc2c(COC(=O)[C@@H]3CCCN3S(=O)(=O)c3ccc(Cl)cc3)cc(=O)oc2c1	.	0	9%	.	.
Cc1ccc(C(c2cc(Cl)c3cccnc3c2O)N2CCN(C)CC2)cc1 (stereo not drawn)	0.71µM*	28	16µM*	1.3µM*	-5
SMILES	VP16 counter	TSHR antag	ELG1 repair inh	RORgamma inh	FBPA coupling cs
CCOc1ccc(NS(=O)(=O)c2cc(C(=O)N3CCN(c4ccccc4O)CC3)ccc2Cl)cc1	.	-12	-29%	.	.
CC(C)C[C@@H](CC(=O)N[C@@H](CCCN)CC(=O)N[C@@H]1CCCC[C@H]1C(=O)N[C@H](CC(=O)N[C@@H](CCC(=O)O)CC(=O)O)Cc1ccccc1)NC(=O)[C@@H]1CCCC[C@H]1N	0%	.	.	10%	2
Cc1cccc(N2CC(C(=O)NCc3ccco3)CC2=O)c1C (stereo not drawn)	.	18	-3%	.	.
Cc1ccc(CNC(=S)Nc2cc(C)ccc2OC(F)F)cc1	?	-3	-2%	4.5µM*	0
COc1cc2c(cc1OC)C(c1cc(Br)ccc1F)N(C(=O)CCl)CC2 (stereo not drawn)	?	-12	-3%	7.9µM*	0
CCn1c(=O)c([N+](=O)[O-])c(Cl)c2ccccc21	8.9µM*	-79*	-1%	7.9µM*	0
CCN1CCN(c2ncnc3c2cnn3-c2ccccc2)CC1	10%	-4	?	22%	0
O=C(Cc1csc(Nc2nc(=S)[nH]c3ccccc23)n1)NCc1cccc(Cl)c1	?	2	1%	6.3µM*	4
Cn1c(=O)c2c(nc(N/N=C/c3ccc(OC(=O)c4ccco4)cc3)n2Cc2ccccc2Cl)n(C)c1=O	-1%	-4	16µM*	10%	0
CCC1=C2CC[C@H]3C(=O)N(c4ccccc4)C(=O)[C@H]3[C@H]2[C@@]2(Cc3ccccc3)C(=NCCc3c[nH]c4ccccc34)OC(=O)N2C1=O	-8%	.	.	10%	1
Cc1ccc(C(C)C)c(OCCN)c1	-4%	13	-5%	-15%	6
O=C(CSc1nnc(NC(=O)C2CC2)s1)Nc1ccccc1Cl	2%	-6	-21%	-11%	0
Cc1ccc(NC(=O)CN2CCN(C(=O)C3CCCO3)CC2)c(C)c1 (stereo not drawn)	-2%	-9	-2%	-8%	.
O=S(=O)(c1ccc(NC(=S)N/N=C/c2ccc(N3CCOCC3)cc2)cc1)N1CCOCC1	6.3µM*	-7	-17%	?	0
CN(C)c1ccc(/C=N/Nc2nc3ccccc3o2)cc1	11µM*	0	?	6.3µM*	4
CCOC(=O)C1CCN(C(=O)c2ccccc2NC(=O)C2=C(C)OCCS2)CC1	2%	-5	21%	-1%	.
